Screens from PubChem.
In the library only some 0.52% were active in any assay of this set; here they are far more common.
Vif-A3F inh: qHTS for Inhibitors of Vif-A3F Interactions: qHTS. HeLa A3F-eYFP + Vif (tagged APOBEC3F with the HIV-1 protein that degrades it), YFP fluorescence increase. Potency, µM (top dose mostly 46.1 µM), for inactives: at the top dose activity, negative = active. 390,000 tested, 0.2% active. AID 602313, 2012; note: % of control where 0% means no effect; nearly all actives have a fitted effect of over 65% in size
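HeLa cells stably expressing Vif plus C-terminally eYFP-tagged A3F were seeded, incubated overnight at 37 deg C, dosed with compound, incubated overnight again at 37 deg C. Yellow fluorescence (Ex 488/Em 500-530) reported blocked Vif-mediated A3F-eYFP degradation.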
Vif-A3G inh: qHTS for Inhibitors of Vif-A3G Interactions: qHTS; Potency, µM (titrated, usually from 46.1 µM), without a hit: top-dose activity, negative = active, actives largely listed as inhibitors; DNA dC->dU-editing enzyme APOBEC-3G (Homo sapiens), Q9HC16; AID 602310, 2012; HeLa A3G-eYFP + Vif (tagged APOBEC3G with the HIV-1 protein that degrades it), YFP fluorescence, overnight; 410,000 tested, 0.076% active; note: % is set by controls: 0 for no effect and ±100 for the full control effect; nearly all actives have a fitted effect of over 60% in size
Target sequence (Q9HC16 whole entry, looked up): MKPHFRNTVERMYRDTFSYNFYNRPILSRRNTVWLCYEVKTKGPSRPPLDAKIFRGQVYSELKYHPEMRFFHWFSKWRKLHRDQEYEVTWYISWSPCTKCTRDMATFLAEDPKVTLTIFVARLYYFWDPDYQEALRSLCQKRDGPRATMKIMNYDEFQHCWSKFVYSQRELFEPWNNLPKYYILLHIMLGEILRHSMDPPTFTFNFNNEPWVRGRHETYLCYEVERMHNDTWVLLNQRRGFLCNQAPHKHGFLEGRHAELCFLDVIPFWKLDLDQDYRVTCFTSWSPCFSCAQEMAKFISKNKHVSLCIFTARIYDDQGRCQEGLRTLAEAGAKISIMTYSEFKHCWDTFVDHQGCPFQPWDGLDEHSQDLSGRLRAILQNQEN
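Read-out is eYFP fluorescence (Ex 488/Em 500-530) from Vif-expressing HeLa A3G-eYFP cells; more signal means A3G escaped Vif-mediated degradation. Cells plated overnight, compound pinned in, incubated overnight at 37 deg C.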
Epigenetic derep: Quantitative High-Throughput Screen for Regulators of Epigenetic Control; murine LDR cells, GFP reporter derepression, 30 h; Potency, µM (highest dose often 53.9 µM), for inactives: at the top dose GFP activation, usual class: activators; 280,000 tested, 0.2% active; AID 1865, 2009; note: % of control where 0% means no effect; nearly all actives have a fitted effect of over 60% in size
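Reporter derepression read as number of fluorescent GFP-positive objects, 20-120 um in size, counted by laser-scanning cytometer. Mouse LDR line with an epigenetically silenced CMV-GFP locus; compound incubation 30 h, 37 C.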
PINK1 expr mod: A Quantitative High throughput Screen to Identify Chemical Modulators of PINK1 Expression. PINK1 immunofluorescence, high-content cytometry, 24 h. Potency, µM (highest dose often 76.6 µM), without a hit: top-dose activation (PINK1 increase), hits mostly activators. 410,000 tested, 0.2% active; active = well fitted activation curve with a large enough effect; inconclusive = small, poorly fitted or top-dose-only effect; cell line not stated here; note: % of control where 0% means no effect; nearly all actives have a fitted effect of over 65% in size
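A stable cell line was treated with compounds at 5 concentrations for 24 hours, with CCCP as control. PINK1 levels and mitochondrial localization were measured by immunofluorescence with mitochondrial, cell and nuclear markers after fixation, read by laser-scanning cytometry.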
* hit, by the source's call; u = inconclusive; x = not tested or not shown. Unless noted, calls come from the whole dose curve; as a rule, active = well fitted curve in the direction sought with a large enough effect; inconclusive = small, poorly fitted or top-dose-only effect, or another doubt; inactive = no such curve, though single readings can be large; an effect the other way counts as inactive or inconclusive. Potency is the fitted concentration of half-maximal effect.

SMILES	Vif-A3F inh	Vif-A3G inh	Epigenetic derep	PINK1 expr mod
CC[N+]1=C(C)C(C)(C)c2cc(C)ccc21	u	u	u	22µM*
Cc1ccccc1NC(=O)c1ccccc1NC(=O)c1ccccc1Cl	-8%	5%	-2%	1%
CCc1cccc2cc3c(N)c(C(=O)Nc4ccc(S(=O)(=O)N5CCCC5)cc4)sc3nc12	u	3.5µM*	11µM*	11%
CN(C)C=Nc1c(Br)cc(Br)c2nonc12	11µM*	u	u	11µM*
Cc1cnc(-n2ncc(C(=O)NC(C)(C)CO)c2-c2cccs2)nc1-c1ccc(F)cc1	x	x	x	-1%
CC(=O)C(C(C)=O)c1c(Cl)c(O)c(O)c2c(C(=O)c3ccccc3)coc12	-15%	-11%	u	16µM*
Cc1cnc(C)c(-c2ccc3c(c2)CC(CNC(=O)Cc2c(C)[nH]c4ccccc24)O3)n1 (stereo not given)	x	x	x	-1%
CCNc1ncc2nc(-c3cn(C)c4ccccc34)c(=O)n(-c3ccc(OC)cc3)c2n1	x	x	x	28µM*
COc1ccc(-c2cc(C(F)(F)F)c3c(n2)sc2c(O)cc(=O)[nH]c23)c(OC)c1	u	-28%	11µM*	-1%
CCOCCCn1cc(C(=O)c2cc(Br)ccc2O)cc(C#N)c1=O	-8%	u	2%	4%
Cc1oc(-c2ccccc2NC(=O)c2ccccc2)nc1CNC(=O)c1cccc(-n2cccn2)c1	x	x	x	4%
COc1cc(/C=C(\C#N)c2nc3ccccc3[nH]2)ccc1OCc1ccc(F)cc1	-19%	u	u	7%
Cc1ccc(C(=O)Nc2cccc(-c3nc(CNC(=O)C4CCCCC4)c(C)o3)c2)s1	x	x	x	2%
COC(=O)c1cn([C@@H]2C[C@@H](C(=O)Nc3cccc(SC)c3)N(C3CCCCCC3)C2)nn1	x	x	x	1%
Cc1nc(SCC(=O)c2cc3ccccc3oc2=O)c(C#N)c(-c2cccs2)c1C(=O)Nc1ccccc1	-15%	2%	0%	40µM*
Cc1ccc(C)c(S(=O)(=O)N2CCN(C(=O)CCNC(=O)c3ccc(Br)cc3)CC2)c1	-4%	-18%	x	0%
O=C(Nc1ccc2c(c1)nc1n2CCN(Cc2ccccc2)C1)NC1CCCCC1	1%	-8%	3%	10µM*
Cc1ccsc1CN1CCc2nnc(CCNC(=O)c3ccc(F)cc3)n2CC1	x	x	x	1%
CCc1cc(C(=O)NCC2Cc3cc(C)cc(-c4cc(C(C)=O)ccc4F)c3O2)n(C)n1 (stereo not given)	x	x	x	2%
C[n+]1ccc(/C=C/c2cc[n+](C)c3ccccc23)c2ccccc21	x	13µM*	x	4µM*
CCC1CN(CC(=O)NC(C)CO)Cc2cc(OC)ccc2O1 (stereo not given)	x	x	x	-1%
CCOC(=O)/C=c1\s/c(=C\c2c(OCC)ccc3ccccc23)c(=O)n1CC(=O)NCC1CCCO1 (stereo not given)	-19%	u	-1%	1%
Cc1cccc(N(C(=O)c2nsc(Cl)c2Cl)C(C(=O)NC2CCCC2)c2ccc(O)cc2)c1C (stereo not given)	0%	-5%	1%	45µM*
CCCCOC(=O)Cn1c(-c2ccccc2)nc2ccccc2c1=O	5%	-3%	1%	2%
COc1cccc(C2CC(c3ccccc3)=NN2S(=O)(=O)c2ccc(C)cc2)c1OC (stereo not given)	25µM*	u	u	0%
SMILES	Vif-A3F inh	Vif-A3G inh	Epigenetic derep	PINK1 expr mod
Cc1ccc2c(c1)C/C(=C/c1ccc(N(C)C)cc1)C2=O	x	-6%	x	0%
NC(=S)N/N=C/c1ccc(-c2cccc([N+](=O)[O-])c2)o1	u	-4%	16µM*	-2%
O=C(N/N=C/c1ccccn1)c1cc(-c2ccc(Br)cc2)nc2ccccc12	-1%	-3%	u	-1%
O=C(O)c1ccc(-c2ccc(/C=N/Nc3ccc([N+](=O)[O-])cc3)o2)cc1	u	10µM*	u	0%
CCCOc1ccc(C2C(C(=O)c3cc4ccccc4o3)=C(O)C(=O)N2c2cc(C)on2)cc1 (stereo not given)	-11%	1%	x	25µM*
Cc1ccn2c(Nc3ccc4c(c3)OCO4)c(-c3ccccn3)nc2c1	4%	-2%	1%	40µM*
COc1ccc(COc2ccsc2C(=O)Nc2ccc(Cl)c(Cl)c2)cc1	-3%	-7%	-1%	10µM*
Cc1ccc2nc(/C(C#N)=C\c3cc(C)n(-c4cccc([N+](=O)[O-])c4)c3C)[nH]c2c1	-4%	0%	2%	u
